FLuc counter: qHTS profiling assay for firefly luciferase inhibitor/activator using purifed enzyme and Km concentrations of substrates (counterscreen for miR-21 project). Luciferin 4-monooxygenase (Photinus pyralis), P08659. purified FLuc, Km substrates, luminescence inhibition. Potency, µM (top dose mostly 57.5 µM), inactives show top-dose activity change, negative = inhibition, usual class: inhibitors. hit rate 6.9% among 360,000. AID 588342, 2011;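 also: plate controls were vehicle for no effect and reference inhibitor for full effect; nearly all actives have a fitted effect of over 55% in size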
Target sequence (P08659 whole entry, looked up): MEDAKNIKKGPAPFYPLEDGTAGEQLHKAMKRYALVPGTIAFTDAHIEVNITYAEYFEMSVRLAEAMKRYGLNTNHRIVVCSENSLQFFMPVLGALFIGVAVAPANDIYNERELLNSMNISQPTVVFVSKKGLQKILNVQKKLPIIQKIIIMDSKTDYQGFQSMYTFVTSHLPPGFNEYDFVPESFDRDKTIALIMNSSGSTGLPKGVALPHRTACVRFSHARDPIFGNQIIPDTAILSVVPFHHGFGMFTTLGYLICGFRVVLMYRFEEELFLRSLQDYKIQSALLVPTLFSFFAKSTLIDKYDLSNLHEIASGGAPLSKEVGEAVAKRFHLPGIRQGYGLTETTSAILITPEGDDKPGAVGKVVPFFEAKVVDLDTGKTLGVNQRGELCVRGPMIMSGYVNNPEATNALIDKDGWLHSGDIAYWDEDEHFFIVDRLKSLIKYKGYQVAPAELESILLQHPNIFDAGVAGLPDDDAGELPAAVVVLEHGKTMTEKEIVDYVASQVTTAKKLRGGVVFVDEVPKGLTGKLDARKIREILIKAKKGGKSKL
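Purified P. pyralis luciferase (10nM final) with 10uM D-luciferin and 10uM ATP (Km levels) in 50mM Tris acetate pH 7.5, 10mM Mg acetate, 0.01% Tween-20, 0.05% BSA; qHTS 6-point titration, ~60 µM downward; luminescence read.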
ELG1 genotoxic: qHTS screen for small molecules that induce genotoxicity in human embryonic kidney (HEK293T) cells expressing luciferase-tagged ELG1; HEK293T ELG1-luciferase reporter, luminescence, 16 h; Potency, µM (highest dose often 46 µM), for inactives: at the highest dose activity change, positive = activation, most hits filed as activators; hit rate 1.3% among 330,000; also: % of control where 0% means no effect; nearly all actives have a fitted effect of over 60% in size
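Screening used a luciferase reporter fused to human ELG1 in HEK293T cells. Luminescence was read on a CCD plate imager after 16 hr exposure and 30 min ONE-Glo incubation.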
Luc counter: Counterscreen for Luciferase (Kinase-Glo TM) Inhibition. Luciferin 4-monooxygenase (Photuris pensylvanica), Q27757. Kinase-Glo luciferase, ATP luminescence, 8 min. Potency, µM (top dose mostly 38.3 µM), inactives show at the highest dose activity change, negative = inhibition, most hits filed as inhibitors. hit rate 0.28% among 200,000. AID 1379, 2008; also: % is scaled to controls: 0 for no effect and ±100 for the full control effect; nearly all actives have a fitted effect of over 60% in size
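Substrate mix (final 50 mM imidazole pH 7.2, 50 mM KCl, 7 mM MgCl2, 10 uM ATP, 0.01% Tween 20, 0.05% BSA) plus pin-tool compound, then Kinase-Glo detection mix; 8 min ambient, luminescence read.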
SMN2 splice enh: qHTS Assay for Enhancers of SMN2 Splice Variant Expression; HEK293 SMN2-luciferase splicing reporter, luminescence, 30-36 h; Potency, µM (titrated, usually from 46.1 µM), inactives show at the highest dose activity change, positive = activation, usual class: activators; hit rate 2.8% among 210,000; AID 1458, 2008; also: % of control where 0% means no effect; nearly all actives have a fitted effect of over 55% in size
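HEK293 cells carry an SMN2 […]–luciferase reporter in which exon 7 inclusion puts luciferase in frame. Cells were plated 10-12 h before compound addition, then incubated 30-36 h at 37C. ONE-Glo luminescence was read; sodium butyrate at 4.5 mM final served as control.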
Rab9 promoter act: qHTS Assay for Rab9 Promoter Activators. hit rate 2.8% among 320,000. Huh7 Rab9 promoter-luciferase reporter, luminescence, 24 h. Potency, µM (titrated, usually from 9.22 µM), for inactives: at the top dose activation, negative = inhibition, actives largely listed as activators. AID 485297, 2010; also: % of control where 0% means no effect; nearly all actives have a fitted effect of over 60% in size
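Rab9 promoter-driven luciferase in stably transfected Huh7 cells; 1500 cells/well rested 2 h, exposed to compound in DMSO for 24 h at 37 °C, 5% CO2. Luminescence read 10 min after adding luciferase reagent at ambient temperature.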
NPC1 prom act: qHTS Assay for NPC1 Promoter Activators; hit rate 2.4% among 320,000; Huh7 NPC1 promoter luciferase reporter, 24 h; Potency, µM (doses to about 9.22 µM), for inactives: at the highest dose activation, hits mostly activators; also: % of control where 0% means no effect; nearly all actives have a fitted effect of over 60% in size
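Stably transfected Huh7 (NPC1 promoter→luciferase), 1500 cells/well in Opti-MEM + 10% FBS, 2 h settle, then compound 24 h at 37 °C. Luminescence after 10 min with Amplite reagent.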
Active calls of the source: *; ? = inconclusive; nt = no result given. Sampled rows, rich in hits. Any-hit rate of the full collection: about 7.5%. Calls follow the shape of the dose curve; as a rule, active = well fitted curve in the direction sought with a large enough effect; inconclusive = small, poorly fitted or top-dose-only effect, or another doubt; inactive = no such curve, though single readings can be large; an effect the other way counts as inactive or inconclusive. Potency is read from the fitted curve at half-maximal effect.

SMILES | FLuc counter | ELG1 genotoxic | Luc counter | SMN2 splice enh | Rab9 promoter act | NPC1 prom act
O=C(CCCn1c(=O)c2ccccc2n(Cc2cccc(F)c2)c1=O)NCc1ccccc1Cl | 0% | nt | nt | -7% | nt | nt
COc1ccc(C(=O)NCC(=O)OCC(=O)Nc2cccc(S(=O)(=O)N3CCCC3)c2)cc1 | 12µM* | -1% | nt | nt | -9% | -3%
CCc1nc(SCC(=O)N2CCN(C(=O)c3ccco3)CC2)c2c3c(sc2n1)CCCC3 | 17µM* | -25% | 8% | -29% | 3% | 3%
BrC(=C\c1ccccc1)/C=N/Nc1ccc2nncn2n1 | 13µM* | 6% | nt | nt | -2% | 1%
Cc1cc(C)nc(SC2=CS(=O)(=O)c3ccccc32)n1 | -12% | -44% | 0% | ? | -5% | -8%
O=C(CN1C(=O)NC2(CCCC2)C1=O)OCc1ccccc1F | -2% | 1% | nt | nt | 3% | -3%
COc1ccc(-c2nc3ccccc3s2)cc1NC(=O)c1cc(OC)c(OC)c(OC)c1 | ? | nt | nt | 4% | nt | nt
CN(C)CC(O)Cn1c2ccc(Br)cc2c2cc(Br)ccc21 (stereo unspecified) | nt | nt | nt | -108% | nt | nt
Cc1ccc(-c2nc3[nH]c(=O)cc(NC(=O)c4cccs4)n3n2)cc1 | 13µM* | -1% | nt | nt | -6% | -17%
COc1cccc(C(=O)n2c(SC)nc3cc4c(cc32)OCCO4)c1 | 13µM* | 13% | 0% | 12% | 21% | 17%
CCc1ccccc1NC(=O)c1cnn(-c2ccccc2)c1C | ? | -3% | nt | nt | 21% | 0%
CC(CNC(=O)c1ccc2nc(Cc3ccccc3)oc2c1)c1ccccc1 (stereo unspecified) | -3% | nt | nt | nt | nt | nt
Cc1ccc(C)c(NC(=S)c2nc3ccccc3s2)c1 | ? | 4% | -4% | ? | ? | ?
CCOc1ccc(NC(=O)Cc2cccc3ccccc23)c([N+](=O)[O-])c1 | 5% | -1% | 1% | -12% | -5% | -7%
Cc1ccc2nc(-c3ccc(Cl)c(NC(=O)COc4ccc(C(C)C)cc4)c3)oc2c1 | 11µM* | nt | nt | 17% | nt | nt
COc1ccc(CCNC(=O)c2ccc3c(c2)nc2n3CCC(C)C2)cc1OC (stereo unspecified) | -10% | nt | nt | nt | nt | nt
COc1ccc(OC)c(/C=C2\SC(=S)N(N3CCOCC3)C2=O)c1 | -18% | -1% | nt | nt | 16% | -1%
CCOC(=O)c1ccc(N2C(=O)c3n[nH]c(C)c3C2c2ccco2)cc1 (stereo unspecified) | -1% | -2% | -7% | -34% | -4% | ?
Cc1cccc(-c2noc(-c3ccno3)n2)c1 | 21µM* | ? | nt | nt | ? | 29%
CCCS(=O)(=O)c1nc(S(=O)(=O)c2ccc(C)cc2)c(NCc2ccccc2Cl)s1 | -4% | nt | nt | -1% | nt | nt
CC(C)(C)C(=O)Nc1nnc(CCc2ccccc2)s1 | 12µM* | ? | nt | nt | 5.6µM* | 4µM*
Cc1ccc2[nH]c3c(N4CCN(Cc5ccccc5)CC4)ncnc3c2c1 | -22% | -23% | -1% | -49% | -9% | 0%
Cc1cccc(C(=O)Nc2ccccc2C(=O)Nc2ccc(C(=O)O)cc2)c1 | 6.7µM* | 9% | nt | nt | 9% | -3%
Cc1[nH]n(-c2ccccc2)c(=O)c1CCOC(=O)c1cccc(C(F)(F)F)c1 | 5% | 1% | -2% | -13% | 3% | 2%
COc1ccc2nc(Nc3nc(C)c(C(C)=O)s3)sc2c1 | 4.8µM* | ? | -2% | 17% | 2.5µM* | 2.8µM*
SMILES | FLuc counter | ELG1 genotoxic | Luc counter | SMN2 splice enh | Rab9 promoter act | NPC1 prom act
CCOc1ccccc1NC(=O)c1nnn(CC(=O)Nc2ccc3c(c2)OCO3)c1N | -18% | 3% | nt | nt | -4% | -2%
Nc1nonc1-c1noc(CCCN2C(=O)c3ccccc3C2=O)n1 | 24µM* | ? | -3% | ? | ? | ?
Cc1ccc(C)c(C(C)NC(=O)c2ccc(Br)o2)c1 (stereo unspecified) | 4% | -6% | 3% | -21% | -6% | -5%
Cc1ccc(NC(=O)C2CCCN2S(=O)(=O)c2cccc3cccnc23)cc1 (stereo unspecified) | -9% | nt | nt | -3% | nt | nt
O=C(c1ccc2c(c1)N(Cc1ccccc1)C(=O)c1ccccc1S2(=O)=O)N1CCN(Cc2ccccc2)CC1 | 1% | nt | nt | -50% | nt | nt
Cc1ccc(-c2nn(-c3ccccc3)cc2CO)o1 | 12µM* | ? | 1% | 8.9µM* | ? | ?
COC(=O)CC1C(=O)NCCN1C(=O)CSc1nnc(Nc2ccc(OC)cc2)s1 (stereo unspecified) | 21µM* | 6% | ? | nt | 2% | 6%
O=C(Nc1ccccc1Cl)c1ccc(F)c(S(=O)(=O)NCc2ccc(Cl)c(Cl)c2)c1 | -2% | nt | nt | nt | nt | nt
O=c1cccc2n1Cc1cc3ccccc3nc1-2 | 19µM* | 21µM* | -11% | 13µM* | 2.8µM* | 3.2µM*
COCCNC(=O)COc1ccccc1Cl | 6% | 5% | 1% | -12% | 0% | -4%
CCN1CCc2nc(NC(=O)c3ccccc3)sc2C1 | 7.6µM* | nt | -6% | 10% | nt | nt
COc1ccc(/C(C)=N/Nc2nc3ccccc3nc2C)cc1 | 2.7µM* | 7% | nt | nt | 6% | 4%
Cc1ccc(C)c(CN2C(=O)c3ccccc3S(=O)c3ccc(C(=O)N4CCCCC4)cc32)c1 (stereo unspecified) | 2% | nt | nt | -31% | nt | nt
CS(=O)(=O)Nc1cccc(C2=NN(C(=O)c3ccco3)C(c3ccco3)C2)c1 (stereo unspecified) | 17µM* | -5% | nt | nt | -2% | -15%
Cc1ccc(NC(=O)c2sc3nc4n(c(=O)c3c2C)CCCCC4)c(Br)c1 | 3% | nt | nt | nt | nt | nt
COc1cccc(C(=O)Nc2cc3c(cc2C(C)=O)OCCO3)c1 | 5.4µM* | 4% | 1% | 29% | 0% | 0%
COc1ccc2[nH]c3c(N4CC(C)OC(C)C4)ncnc3c2c1 (stereo unspecified) | -16% | -2% | 3% | -6% | -7% | -3%
CCS(=O)(=O)N1Cc2ccccc2CC1C(=O)Nc1nccs1 (stereo unspecified) | ? | ? | 3% | 18µM* | 5% | 0%
Cc1cc(C(=O)COC(=O)c2ccc(Cl)c(S(N)(=O)=O)c2)c(C)n1CC1CCCO1 (stereo unspecified) | 1.5µM* | ? | nt | nt | 0.71µM* | 0.79µM*
COC(=O)CN(c1cc([N+](=O)[O-])ccc1OC)S(C)(=O)=O | 1% | 1% | nt | nt | 3% | 0%
CCOC(=O)c1ccc(NC(=O)/C=C/c2cccs2)cc1 | 11µM* | -1% | -6% | ? | ? | ?
CCc1ccc(Nc2cc(C)nc3nc(C)nn23)cc1 | 0% | 1% | 14% | -9% | 3% | 0%

From PubChem
